Screening results from PubChem.
A selection: hits, their analogues and other compounds. The true share with any hit is near 2.5%.
PAX8 reporter: inhibitors of PAX8 transcriptional activity in RMG-I cells; RMG-I TPO-luciferase reporter, SteadyGlo, 24 h; inhibition, % at 12.6 µM; 360,000 tested, 1.2% active;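 active means mean replicate inhibition at least 60% with every replicate also reaching 60%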;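 further: luciferase light reporting Pax8 driven TPO promoter activity; plate controls were median of neutral control wells for no effect and mitoxantrone controls for full effect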
EWS-Fli block: inhibitors of EWS/Fli oncoprotein transcriptional activity. A673 NR0B1-luciferase reporter, viability-normalised. inhibition, % at 12.6 µM. AID 651661. 350,000 tested, 0.67% active;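 active means mean inhibition of at least 50% after viability correction, with every replicate also passing that limit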;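 further: firefly luciferase signal divided by Alamar Blue viability fluorescence both relative to DMSO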
F508del corr: correctors of CFTR F508del function in bronchial epithelial cells | CFBE cells, YFP halide quenching; stimulated with forskolin plus potentiator P3; % fluorescence drop versus neutral controls | activity (quench increase), % at 7.58 µM | 350,000 tested, 0.36% active | AID 720511;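 active means mean added fluorescence quench of at least 8% versus neutral control, with both replicates also reaching 8%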;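 further: cells transiently co-express mutant CFTR-F508del with the halide-sensitive YFP; corrector assay measuring rescue of mutant channel to the surface after 24 h compound exposure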
HIV Env fusion: blocks HIV Env-driven cell-cell fusion | HeLa-JRFL Env/CEM21 cell fusion, luciferase | inhibition, % at 12.3 µM | 360,000 tested, 1.1% active | AID 651610;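 active means mean replicate inhibition score of at least 50 and every replicate individually at or above 50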;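 further: 0% = plate neutral controls and 100% = maraviroc near 300 nM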
FXN GAA850 act: frataxin GAA850 promoter activation | 360,000 tested, 0.56% active | HEK293 lucGAA850 FXN promoter luciferase reporter, 24 h; percent of 10 µM SAHA response | activation, % at 6 µM;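 active means activation above the average of all compounds screened plus 3 SD, cutoff fixed separately per campaign, cut at about 7.5% in these data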;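 further: 0% = DMSO wells and 100% = 10 µM SAHA wells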
GAA30 counter: activates GAA30 frataxin promoter, counter-screen for GAA850 activators | shares compounds with FXN GAA850 act | AID 588350 | 1,900 tested, 66% active | activation, % at 6 µM | HEK293 lucGAA30 FXN promoter luciferase, 24 h; DMSO = 0%, 5 µM ipriflavone = 100%;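 active means mean activation above the mean of solvent-only control wells plus 3 SD, cut at about 22% in these data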;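 further: counterscreen of GAA850 promoter hits where activity marks nonselective or luminescence artifacts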
GAA850 confirm: GAA850 FXN promoter activation confirmation; shares compounds with FXN GAA850 act; HEK293 lucGAA850 FXN promoter luciferase reporter, 24 h; 100% = activation by SAHA; activation, % at 6 µM; 1,900 tested, 86% active;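 active means mean activation above a set limit taken from the primary screen, cut at about 8% in these data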;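 further: 0% = DMSO wells and 100% = 10 µM SAHA wells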
Starred values were filed as active, the others as inactive; . = no result shown; ! = not confirmed by another sample; [ ] = dose if it differs, or a comment.

SMILES | PAX8 reporter | EWS-Fli block | F508del corr | HIV Env fusion | FXN GAA850 act | GAA30 counter | GAA850 confirm
COCC#Cc1cnc2c(c1)C(=O)N([C@@H](C)CO)C[C@H](C)[C@H](CN(C)C(=O)C1CCC1)O2 | . | 1 | -4 | -6[16.7 µM] | . | . | .
O=C(NCCCN1CCOCC1)c1cc(-c2ccccc2)on1 | . | -68 | -1 | . | 17* | 101* | 56*
COc1ccc2c3c([nH]c2c1)[C@@H](CO)N(C(=O)c1cccc(F)c1)CC31CN(C(=O)c2ccccc2)C1 | . | -6 | -2 | . | . | . | .
Cc1ccc(O)c(NC(=O)c2cc(-c3cccs3)on2)c1 | -117 | -16 | 0 | -22 | 9.9* | 87* | 47*
Cc1ccc(S(=O)(=O)Nc2ccc3c(c2)C(=O)N([C@H](C)CO)C[C@@H](C)[C@H](CN(C)C(=O)Nc2ccc(F)cc2)O3)cc1 | -11 | 6 | -2 | . | . | . | .
CC=Cc1ccc2n(c1=O)C[C@H]1[C@H](CO)[C@@H](C(=O)NCC3CCCCC3)[C@@H]2N1C(=O)CC (mixture of isomers) | . | 2 | -1 | . | . | . | .
CN(C)CCn1c(=O)n(-c2cccc(Cl)c2)c(=O)c2c3c(sc21)CCCCC3 | 19 | -1 | 2 | 130* | 13* | 22* | 13*
COc1cc(C(=O)O/N=C2\C=CC(=O)C(C)=C2)cc(OC)c1OC | -16 | . | . | -120 | 9.2* | 35* | 19*
COc1cc(-c2cnc3c(NC=O)cc(-c4ccc(N5CCN(C)CC5)cc4)cn23)cc(OC)c1OC | -17 | -27 | 0 | -43 | 11* | 109* | 51*
CC(C)n1c(SCC(N)=O)nc2c1c(=O)n(C)c(=O)n2C | . | 13 | 0 | . | 1 | . | .
C[C@H]1CN([C@@H](C)CO)C(=O)c2cc(NC(=O)Cc3cn(C)c4ccccc34)ccc2O[C@@H]1CN(C)Cc1ccncc1 | 25 | . | -3 | -12[16.7 µM] | . | . | .
COc1ccc(CC(C)NCC(O)c2ccc(O)c(NC=O)c2)cc1 (centres undefined) | 11 | -6 | 1 | -34 | 8.0*! | 16 | 27*
COC(=O)c1c(CC[C@@H](CO)NC(=O)N[C@H](Cc2ccccc2)Cn2cc(-c3ccccn3)nn2)oc(C(C)=O)c1C(=O)OC | 2 | -2 | 2 | -6[16.7 µM] | . | . | .
O=C(CSc1nc2ccccc2o1)NC1CCCC1 | -5 | 4 | 1 | -8 | 7.6* | 3 | 2
CN(C)C(=O)C[C@H]1C[C@@H]2c3cc(NC(=O)Nc4ccc(F)cc4)ccc3O[C@@H]2[C@H](CO)O1 | -10 | -8 | -1 | -10[16.7 µM] | . | . | .
O=C(CN(C(=O)CSc1nc2ccccc2o1)c1ccccc1)NC1CCCCC1 | . | . | . | . | 0 | . | .
O=S1(=O)CCN(c2ccccc2CC(c2c[nH]c3ccccc23)c2c[nH]c3ccccc23)CC1 | 20 | 7 | 1 | 85* | 16* | 42* | 21*
Clc1ccc2oc(-c3ccccc3)cc(=NCCCN3CCOCC3)c2c1 | -56 | -149 | 1 | -131 | 9.4* | 51* | 22*
CCc1ccc(C(=O)NC(CC(C)C)C(=O)O)cc1 (centres undefined) | . | . | . | -34 | 20* | 20 | 6
CCNc1nc(N)nc(Oc2ccc(OCCOc3ccc(Cl)cc3Cl)nn2)n1 | . | . | . | 16 | 13* | 16 | 8.6*
C[C@H](CO)N1C[C@H](C)[C@@H](CN(C)C(=O)Nc2ccccc2)OCCCC[C@H](C)Oc2ccc(NS(=O)(=O)c3cn(C)cn3)cc2C1=O | -18 | -11 | -2 | -31[16.7 µM] | . | . | .
C[C@@H]1CN([C@H](C)CO)C(=O)c2c(c3ccccc3n2C)-c2ccccc2CO[C@@H]1CN(C)C(=O)[C@@H]1CCCN1C | -2 | 5 | -1 | -30[16.7 µM] | . | . | .
CN(/N=C/c1ccncc1)C1=NCCN1 | -7 | 6 | . | -9 | -1 | . | .
Cc1ccc2[nH]c(=O)c(C3C(C#N)=C(N)Oc4c3ccc3cccnc43)cc2c1 (centres undefined) | . | . | . | 47 | 2 | . | .
C=CCn1c(SC(C)C(=O)NCCC2=CCCCC2)nc2ccccc2c1=O (centres undefined) | . | . | . | . | 10* | 20 | 9.5*
SMILES | PAX8 reporter | EWS-Fli block | F508del corr | HIV Env fusion | FXN GAA850 act | GAA30 counter | GAA850 confirm
N#CC1=C(N)Oc2ccc3ccc(O)cc3c2C1c1cccnc1 (centres undefined) | . | 8 | 2 | . | -4 | . | .
CCOc1ccc(-c2c(=O)n(OCc3ccccn3)c3ccccc3[n+]2[O-])cc1 | -13 | . | . | -44 | -1 | . | .
CCC(=O)Nc1cccc(NC(=S)NC(=O)c2cc3ccccc3o2)c1 | -156 | -44 | 1 | -53 | 8.0* | 106* | 34*
CC(=O)Oc1ccccc1C(=O)C=Cc1cccc([N+](=O)[O-])c1 | 15 | 43 | -1 | -247 | 17* | -51 | 22*
C[C@H](CO)N1C[C@H](C)[C@@H](CN(C)Cc2ccc(-c3ccccc3)cc2)Oc2ccc(N(C)C)cc2C1=O | -5 | 4 | -1 | . | . | . | .
CN(c1ccc(C(=O)Nc2ccc3c(c2)OCCO3)cc1)S(C)(=O)=O | . | . | . | . | 9.2* | 93* | 29*
CC(C)(C)c1ccc(C(=O)NCCN2CCOCC2)cc1 | -2 | -13 | -1 | 3 | 1 | . | .
CN(C)CC#Cc1ccc([C@H]2[C@@H](CO)N3C(=O)CN(C(=O)c4cccnc4)C[C@@H]23)cc1 | -14 | 1 | -1 | . | . | . | .
CCCNC(=O)N(C)C[C@H]1Oc2ncc(-c3ccc(C(=O)N(C)C)cc3)cc2C(=O)N([C@H](C)CO)C[C@@H]1C | . | -2 | 2 | -19[16.7 µM] | . | . | .
CC[C@]12c3[nH]c4ccc(OC)cc4c3CCN1C(=O)C(CC(=O)NCC13CC4CC(CC(C4)C1)C3)C[C@@H]2C(=O)N1CCN(C(=O)C2CC2)CC1 (some centres undefined) | 5 | 17 | -1 | 70* | 15* | 23* | 15*
O=C(Nc1ccc2c(c1)OCO2)c1n[nH]c(=O)c2ccccc12 | -85 | -172 | -1 | -10 | 9.8* | 100* | 40*
C[C@H](CO)N1C[C@H](C)[C@H](CN(C)C(=O)Nc2ccc(F)cc2)Oc2ccc(NC(=O)Cn3cnnn3)cc2CC1=O | -14 | -1 | 1 | -4[16.7 µM] | . | . | .
COc1ccc(-c2nc3ccccc3s2)cc1NC(C)=O | -51 | -75 | 1 | -67 | 8.4* | 124* | 40*
Fc1ccc(Nc2ccnc(Nc3ccc(F)cc3)n2)cc1 | -14 | -60 | . | 9 | 8.4* | 107* | 34*
C[C@@H]1CN([C@@H](C)CO)C(=O)Cc2cc(NC(=O)Cc3ccccc3)ccc2O[C@@H]1CN(C)S(=O)(=O)c1ccccc1 | 4 | 0 | 2 | 18[16.7 µM] | . | . | .
COc1ccccc1CC1(C)C(=O)Nc2ccc(S(=O)(=O)NC3CCCCC3)cc21 (centres undefined) | -9 | -8 | 5 | 56* | 9.1* | 1 | 3
CO[C@@H]1CN(C)C(=O)c2cc(NC(=O)c3ccccc3)ccc2OC[C@H](C)NC[C@@H]1C | -2 | -3 | 0 | -4[16.7 µM] | . | . | .
Cc1oc(=O)c(NC(=O)c2ccccc2)cc1C(=O)c1ccccc1 | . | . | . | -101 | 8.2* | 100* | 29*
